This is an account of results in PubChem BioAssay (NCATS).

Structures are written as SMILES. Records with an inconclusive call do not appear. Entries that show only a call come without a potency. Active and inactive are the calls of the source. Calls come from the whole dose curve; as a rule, active = well fitted curve in the direction sought with a large enough effect; inconclusive = small, poorly fitted or top-dose-only effect, or another doubt; inactive = no such curve, though single readings can be large; an effect the other way counts as inactive or inconclusive.

The nature of experiment [1]: MultiTox-Fluor Cytotoxicity Assay - LYMP1-001 - Live Cells (AID 947).
Experiment [2] deals with Muscarinic acetylcholine receptor M1 (Rattus norvegicus) (UniProt P08482). The experiment is described as follows: qHTS Assay for Antagonists of Acetylcholine Muscarinic M1 Receptor: Kinetic Measurement of Intracellular Calcium Response (AID 943). Note: series mostly up to about 35 µM; nearly all actives have a fitted effect of over 75% in size. The essentials:
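CHO cells expressing rat M1 receptor, Fluo-4 loaded, preincubated 10 min with compound, then stimulated with EC80 carbachol (100 nM final). Kinetic calcium fluorescence over 4 min; response taken as peak over basal signal.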

Experiment [3] has the same target. The experiment can be described thus: qHTS Assay for Antagonists of Acetylcholine Muscarinic M1 Receptor: Measurement of IP-One Response (AID 944). Note: potency is the fitted concentration of half-maximal effect; nearly all actives have a fitted effect of over 75% in size. The essentials: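 CHO cells stably expressing rat M1, pretreated 10 min with compound, then stimulated 30 min with carbachol at EC80 (200 nM) in LiCl-containing buffer pH 7.4; IP1 accumulation read by HTRF competition (665/620 nm).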

Experiment [4] has as its target Pyruvate kinase (Leishmania mexicana) (UniProt Q27686). The experiment is described as follows: qHTS Validation Assay for Inhibitors of Leishmania Mexicana Pyruvate Kinase (AID 945). In outline:
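Eight-point qHTS titrations in triplicate, data normalized to DMSO neutral control. Reaction: 0.2 nM LmPYK E451W mutant, 0.5 mM PEP, 0.1 mM ADP, 7 mM MgCl2, pH 7.2, one hour at room temperature; luminescent ATP detection.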

Sequence of Muscarinic acetylcholine receptor M1 (Rattus norvegicus) (P08482 whole entry, looked up): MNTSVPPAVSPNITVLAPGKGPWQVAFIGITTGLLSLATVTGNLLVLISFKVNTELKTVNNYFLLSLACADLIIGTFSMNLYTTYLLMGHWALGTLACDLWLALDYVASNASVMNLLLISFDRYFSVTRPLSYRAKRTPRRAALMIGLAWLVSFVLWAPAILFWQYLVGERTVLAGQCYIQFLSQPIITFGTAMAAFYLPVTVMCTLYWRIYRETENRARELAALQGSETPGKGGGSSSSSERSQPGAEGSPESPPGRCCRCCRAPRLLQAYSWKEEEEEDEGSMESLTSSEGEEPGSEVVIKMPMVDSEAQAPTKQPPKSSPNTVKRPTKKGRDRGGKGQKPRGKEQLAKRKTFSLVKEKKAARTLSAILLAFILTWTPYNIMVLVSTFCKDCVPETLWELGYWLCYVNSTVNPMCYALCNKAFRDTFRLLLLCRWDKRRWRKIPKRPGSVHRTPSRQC
Sequence of Pyruvate kinase (Leishmania mexicana) (Q27686 2-499 E452W): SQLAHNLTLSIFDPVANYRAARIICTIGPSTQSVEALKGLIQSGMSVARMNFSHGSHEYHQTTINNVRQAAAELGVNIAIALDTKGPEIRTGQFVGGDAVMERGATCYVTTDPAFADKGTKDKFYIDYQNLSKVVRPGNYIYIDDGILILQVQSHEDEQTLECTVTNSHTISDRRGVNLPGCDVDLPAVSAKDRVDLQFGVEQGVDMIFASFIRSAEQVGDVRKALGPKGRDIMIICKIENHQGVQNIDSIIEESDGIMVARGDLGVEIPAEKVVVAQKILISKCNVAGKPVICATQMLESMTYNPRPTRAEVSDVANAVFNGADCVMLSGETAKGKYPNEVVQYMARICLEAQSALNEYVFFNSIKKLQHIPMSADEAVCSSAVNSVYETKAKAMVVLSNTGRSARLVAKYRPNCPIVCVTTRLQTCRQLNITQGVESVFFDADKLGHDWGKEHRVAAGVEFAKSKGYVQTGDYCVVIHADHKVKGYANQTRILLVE

Turning to `CNCC(O)c1ccc(O)cc1` (stereo not given), the result in experiment [1] was inactive.
With `NCC(O)c1ccc(O)cc1` (stereo not given), the call in experiment [1] was inactive.
As to `O=c1c(O)c(-c2ccc(O)c(O)c2)oc2cc(O)cc(O)c12`, the Potency entry in experiment [2] was “inactive”.
Consider `Cc1nc2n(c(=O)c1CCN1CCC(c3noc4cc(F)ccc34)CC1)CCCC2`, for which the Potency in experiment [3] is 12.6 µM (active).
For the compound `N#CC(C#N)=Cc1ccc(O)c(O)c1`, the call in experiment [4] was inactive.
